From PubChem BioAssay AID1578 (Sanford-Burnham Center for Chemical Genomics, 2009)
The whole screen tested about 290,000 compounds, of which about 3,000 (1%) were called active. Rule as the data show it: active = inhibition mostly above about 36% (no sharp cut-off); inactive = mostly below about 34%. Many of the other results were omitted from the sample, so actives are more common in it than they were.

Test: inhibition of NOD1-driven NF-kB reporter – cell-based, luminescence, uHTS, primary screen (AID 1578);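 also: HEK-293T reporter cells stimulated with the NOD1 agonist gamma-tri-DAP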
Conditions: NOD1-driven NF-kB luciferase reporter cells, at 4 µM, stronger effect = higher value

inhibition, active:
O=C(O)CCCN1C(=O)/C(=C/C=C/c2ccco2)SC1=S 23.3%
COc1ccc(/C=C/C(O)=C2/C(=O)NC3(C)CC2c2ccccc2O3)c(OC)c1OC (stereo not drawn) 69.9%
O=C(CCl)N1c2ccccc2CCc2ccccc21 94.7%
S=C(N/N=C/c1ccc(Cl)cc1)N1CCOCC1 63.9%
Cc1nnnn1/C(=C\c1ccccc1)C(=O)OCC(=O)NC(C)(C)C 91.3%
CCOc1ccccc1NC(=S)NC(=O)C1CC1 65.9%
Cc1ccc(C(=O)CSc2nnc(-c3ccccc3N)n2C)cc1 101%
CCCN(CC(=O)Nc1ccc(C(N)=O)cc1)CC(=O)Nc1ccc(F)c(F)c1F 38.1%
CN1C2=CC=CC=CC2=[N+](C)C12C([N+](=O)[O-])=CC(=[N+]([O-])[O-])C=C2[N+](=O)[O-] (stereo not drawn) 57.4%
O=C(CCC(=O)NCCCc1ccccc1)NCCCc1ccccc1 80.7%
CN1C(CC(=O)Nc2ccc(Br)cc2)c2ccccc2CC1(C)C (stereo not drawn) 92.6%
CC1Cc2ccccc2N1C(=O)CSc1nnc2c(n1)[nH]c1ccc(F)cc12 (stereo not drawn) 48.5%
CCCN1C/C(=C/c2ccc3c(c2)OCO3)C(=O)/C(=C/c2ccc3c(c2)OCO3)C1 67.2%
CC1CCCN(c2ncnc3c2cnn3-c2ccc(Cl)cc2)C1 (stereo not drawn) 73.3%
CCN(CC)C(=S)SSC(=S)N(CC)CC 91.1%
C=CCn1c(Sc2ncc([N+](=O)[O-])s2)n[nH]c1=O 30.1%
COc1cc(C2NC(=O)NC(C)=C2C(C)=O)cc(OC)c1OC (stereo not drawn) 54.9%
CCOC(=O)Cc1ccc(NC(=O)c2ccc(C(C)(C)C)cc2)cc1 69.9%
Cc1cc(C(=O)CN2C(=O)c3ccccc3S2(=O)=O)c(C)n1-c1ccccc1 94.4%
C=CCN=c1scc(-c2ccc3c(c2)NC(=O)CO3)n1/N=C(\C)c1ccccn1 50.6%

inhibition, inactive:
Cc1cccc(/C=C2\CCC(=C3SCCCS3)C2=O)c1 21.6%
C#Cc1ccc([C@@H]2C=C(C(=O)N3CCN(Cc4ccc5c(c4)OCO5)CC3)O[C@H](OCCCCO)C2)cc1 -5.3%
CCc1ccccc1NC(=O)Nc1ccc(F)cc1 -25.3%
CCOC(=O)c1ccc(NS(=O)C23CC4CC(CC(C4)C2)C3)cc1 (stereo not drawn) -39.1%
N#C/C(=C(/O)COC(=O)Cc1c[nH]c2ccccc12)c1nc2ccccc2[nH]1 -14.1%
O=C(NCCCN1CCN(c2ccccc2F)CC1)C1CC(=O)N(C2CCCC2)C1 (stereo not drawn) 14.3%
CCCCNC(=O)Nc1c(C(=O)OCC)[nH]c2ccccc12 -25.1%
COC(=O)c1c(C)n(-c2ccc(C)cc2)c2ccc(O)cc12 18.7%
COCCn1c(C)cc(/C=C2/NC(=O)N(Cc3ccc(C)cc3)C2=O)c1C -2.2%
O=C(CCCn1c(=S)[nH]c2cc3c(cc2c1=O)OCO3)N1CCN(c2ccccc2)CC1 -1%
NC(=O)/C(=C\c1ccccc1)NC(=O)/C=C/c1ccccc1 -19%
NC(=S)NN=C1c2cc(S(=O)(=O)N3CCOCC3)ccc2-c2ccc(S(=O)(=O)N3CCOCC3)cc21 -20.4%
Cc1ccc(-n2c(-c3ccncc3)n[nH]c2=S)cc1C -5.7%
COc1ccc(C(=O)O/N=C2\CCCc3nonc32)cc1 -0.9%
COc1ccc(CNC(=O)c2cc3cccc(OC)c3oc2=N)cc1 4.1%
COC(=O)c1cc(=O)n(Cc2ccc3c(c2)OCO3)c(=Nc2ccc(F)cc2)s1 48.7%
O=S(=O)(CC(CN1CCCCC1)N1CCCCC1)c1ccccc1 (stereo not drawn) 9.2%
Cc1nn(C)cc1CN1CCC(n2nccc2NC(=O)CCCc2ccccc2)CC1 -26.7%
COc1ccc(N2CCN(C(=O)c3ccc(CNS(=O)(=O)c4cc(C)ccc4C)cc3)CC2)cc1 -18.8%
CCn1cc(C(=O)OCC(=O)c2cc(C)n(-c3ccccc3F)c2C)c(=O)c2ccc(C)nc21 10.8%
CC(C)Cc1ccc(C(C)C(N)=NCCc2ccccc2)cc1 (stereo not drawn) -10.4%
Cc1ccc(C(=O)COC(=O)CCC(=O)Nc2cc(Cl)ccc2Cl)cc1[N+](=O)[O-] 7.9%
CCOc1ccc(C(=O)COC(C)=O)cc1 3.9%
COc1ccccc1-c1cc(-c2ccccc2)nc(=O)[nH]1 -2.4%
O=C(CCN1C(=O)/C(=C/c2ccc(F)cc2)SC1=S)Nc1cc([N+](=O)[O-])ccc1O -1.3%
CCC(=O)c1ccc(SC(=O)N(C)C)cc1O -4.8%
COc1ccc(N2CCN(C(CNC(=O)C(=O)NCc3ccc4c(c3)OCO4)c3ccco3)CC2)cc1 (stereo not drawn) -7.2%
Cc1ccc(-n2c(SCC(=O)N3CCCCC3)nc(O)c(Cc3ccccc3)c2=O)cc1 -18.9%
COCc1cc(NCc2ccc(Cl)cc2)nc(C)n1 21%
CCn1cc([N+](=O)[O-])c(C(=O)Nc2nc(-c3ccc(C)cc3)c(C)s2)n1 2.6%
O=C(NC1=NCCS1)C12CC3CC(CC(C3)C1)C2 -23.8%
CCOC(=O)c1ccc(NC(=O)CSc2nc(N)c(NC(=O)c3ccc(Br)o3)c(=O)[nH]2)cc1 -26.5%
CCc1nnc(NC(=O)C2CCN(c3cnccn3)CC2)s1 -4.1%
COC(=O)c1ccc(/C=N/NC(=O)c2ccc3nc[nH]c3c2)cc1 -10.6%
O=C(/C=C/c1cccc(OCc2ccccc2)c1)c1cccnc1 36.4%
CSCC[C@H](NC(=O)[C@H]1CC[C@H](CNC(=O)[C@@H]2CCCN2)CC1)C(=O)O -8.2%
CCO[C@H]1OC(C(=O)N2CCN(C)CC2)=C[C@@H](C)[C@@H]1CCCO -35.3%
CNC(=O)c1ccc(-c2ccccc2)s1 -12.7%
COc1ccc(OCCN2CCN(C(=O)c3ccc(OC)c(OC)c3)CC2)cc1 -11.7%
O=C(Nc1ccccc1)Nc1ccc2ocnc2c1 -32.4%
Cc1cccc(Nc2nc3c(s2)CCCC3)c1 -49.8%
O=C(NCc1ccco1)C(c1ccccc1F)N(CC1CCCO1)C(=O)Cn1nnc2ccccc21 (stereo not drawn) -7%
CCOC(=O)c1c(C2CC2)csc1NC(=O)COC(=O)c1cc(OC)c(OC)cc1[N+](=O)[O-] -39.9%
Cc1cccc(NS(=O)(=O)c2cccc(C(=O)Nc3cccc(C(=O)O)c3)c2)c1 -23.8%
COc1ccc(-c2cc(-c3ccccc3)nc(SC(C)C(=O)O)c2C#N)cc1 (stereo not drawn) -21.4%
CCc1nccn1S(=O)(=O)c1cc(OC)c(Cl)cc1OC -4.5%
Cc1nnsc1S(=O)(=O)c1ccccc1 -10.8%
Cc1ccccc1C(=O)N1CCN(c2ccc(NC(=O)c3ccc4c(c3)OCO4)cc2)CC1 3%
CCNC(=S)Nc1ccc(N(c2ccccc2)C(C)C)cc1 -9.8%
CC(c1ccccc1)n1c(N2CCNCC2)nc2c1c(=O)[nH]c(=O)n2C (stereo not drawn) -36.1%
c1coc(-c2nc(-c3ccncc3)no2)c1 -24.6%
CCCSc1nnc(NC(=O)c2nc(SC)ncc2Cl)s1 -10.4%
Cc1ccc(N(CCC#N)C(=O)CSc2ccc3c(c2)OCCO3)cc1 3.9%
NC(=O)COC(=O)c1ccc(NS(=O)(=O)c2ccc3c(c2)OCCO3)cc1 -9.9%
CCn1c(=O)cc(OCC(=O)NCc2cccs2)c2ccccc21 -18.7%
COc1cccc(C2Nc3ccccc3NC3=C2C(=O)CC(C)(C)C3)c1OC (stereo not drawn) -8.8%
Cc1ccccc1NC1=CC(=O)CC(C)(C)C1 1.1%
Cn1c(=O)c2nc3ccccc3nc2n(C)c1=O -21.3%
COc1ccc(C2c3cc(OC)c(OC)cc3CCN2C(=O)c2ccccc2)cc1OC (stereo not drawn) -31.9%
Cc1ccc(C)c(N2CCN(C(=O)c3ccc4nc(-c5ccco5)c(-c5ccco5)nc4c3)CC2)c1 -1.9%
C/C=C/Cn1c(SCc2ccccc2)nc2c1c(=O)[nH]c(=O)n2C 35%
O=C1CC(c2ccc(F)cc2)c2cc3c(cc2N1)CCC3 (stereo not drawn) 28.6%
CCCCOCCCNC(=O)C1c2ccccc2Oc2ccccc21 -0.9%
CC1CCN(C(=O)COc2cccc3c2CCN(Cc2ccccc2)C3=O)CC1 -16%
COc1cc(O)c(C(=O)/C=C/c2ccccc2)c(OC)c1 1.3%
CC1=C(C(=O)OCc2ccccc2)C(c2ccccc2Cl)NC(=O)N1CCCC(=O)O (stereo not drawn) 17.1%
COc1ccc(C2CC(c3cccs3)=NN2S(C)(=O)=O)cc1 (stereo not drawn) -18%
COc1cccc(C(CNC(=O)C(c2ccccc2)c2ccccc2)N(C)C)c1 (stereo not drawn) -20.7%
COc1ccc(N2CCN(C(=O)c3cc(=O)c4cc(C)c(C)cc4o3)CC2)cc1 -10.3%
COc1cc2ncnc(NCc3ccco3)c2cc1OC -1.4%
C/C(=N\NC(=O)c1ccncc1)c1ccc(NC(=O)c2ccc(Cl)cc2)cc1 7%
NS(=O)(=O)c1ccc(CNC(=O)CSc2ccccc2)cc1 -19.9%
CN1C(=O)S/C(=C/c2cccnc2)C1=O -3.3%
CCCC(O)(CCC)C(=O)NN(C(=O)CCl)c1ccccc1 -30.8%
COCCn1c(C)cc(C2=NNC(=Nc3ccc(Cl)cc3Cl)SC2)c1C 13.9%
N#C/C=C1\n2c(nc3ccccc32)OC12CCCCC2 -4%
CCOc1ccc(NC(=O)c2cnsn2)cc1 -6.3%
O=[N+]([O-])c1ccc(-c2ccc(/C=N/Nc3nc(N4CCCC4)nc(N4CCCC4)n3)o2)cc1 -26.6%
